# “And” between values parts separate entries of the source, which are not always exact repeats. Identical values can stand only once. Records with an inconclusive call do not appear. The source made the active and inactive calls. Unless noted, calls follow the shape of the dose curve; as a rule, active = well fitted curve in the direction sought with a large enough effect; inconclusive = small, poorly fitted or top-dose-only effect, or another doubt; inactive = no such curve, though single readings can be large or run the other way.
# Experiments:
# [1] = target: T1, Hexokinase-4 (Homo sapiens) + Glucokinase regulatory protein (Homo sapiens) (UniProt P35557+Q14397); test: qHTS assay for inhibitors of recombinant human GCK-GKRP interaction: Diaphorase-coupled assay (AID 743205); conditions: G6PDH/diaphorase resorufin fluorescence; series mostly up to 57.5 µM
# T1 sequence (P35557 whole entry, looked up): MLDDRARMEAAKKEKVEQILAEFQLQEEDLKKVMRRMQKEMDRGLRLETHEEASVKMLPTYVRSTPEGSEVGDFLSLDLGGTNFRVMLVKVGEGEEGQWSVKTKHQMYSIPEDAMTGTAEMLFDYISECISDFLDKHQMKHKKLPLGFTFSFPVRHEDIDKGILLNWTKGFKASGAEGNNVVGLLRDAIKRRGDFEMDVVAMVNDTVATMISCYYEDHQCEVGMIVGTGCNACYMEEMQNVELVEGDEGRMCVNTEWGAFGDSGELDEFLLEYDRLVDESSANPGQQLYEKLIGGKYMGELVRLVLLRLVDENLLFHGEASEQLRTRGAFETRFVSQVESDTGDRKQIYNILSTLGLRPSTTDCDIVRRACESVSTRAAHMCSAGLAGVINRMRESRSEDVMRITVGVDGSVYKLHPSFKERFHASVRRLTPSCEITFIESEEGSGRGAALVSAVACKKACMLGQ
# T1 sequence (Q14397 whole entry, looked up): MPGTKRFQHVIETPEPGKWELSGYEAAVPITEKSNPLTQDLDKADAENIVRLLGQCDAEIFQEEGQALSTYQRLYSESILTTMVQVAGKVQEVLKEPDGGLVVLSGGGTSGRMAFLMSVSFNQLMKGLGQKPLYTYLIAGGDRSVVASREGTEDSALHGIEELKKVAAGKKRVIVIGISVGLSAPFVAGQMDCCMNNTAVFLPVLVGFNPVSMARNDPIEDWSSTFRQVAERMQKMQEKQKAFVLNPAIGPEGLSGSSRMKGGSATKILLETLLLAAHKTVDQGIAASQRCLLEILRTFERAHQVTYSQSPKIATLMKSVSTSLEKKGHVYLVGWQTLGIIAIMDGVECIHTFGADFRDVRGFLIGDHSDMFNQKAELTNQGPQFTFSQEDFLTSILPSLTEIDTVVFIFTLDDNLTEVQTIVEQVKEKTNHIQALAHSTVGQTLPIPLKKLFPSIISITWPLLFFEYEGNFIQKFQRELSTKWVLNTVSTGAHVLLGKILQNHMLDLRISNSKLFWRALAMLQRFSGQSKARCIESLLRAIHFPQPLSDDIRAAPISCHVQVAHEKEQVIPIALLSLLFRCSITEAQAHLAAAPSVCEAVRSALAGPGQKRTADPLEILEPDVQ
# In short: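 Signal derives from resorufin generated by diaphorase, linked to GCK turnover of glucose (5 mM) and ATP (0.4 mM). Enzyme complex was added after a 20-minute compound preincubation and monitored for 30 minutes.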
# [2] = target: T1, Hexokinase-4 (Homo sapiens) + Glucokinase regulatory protein (Homo sapiens); test: qHTS assay for inhibitors of recombinant human GCK-GKRP interaction: ADP-Glo assay (AID 743206); conditions: ADP-Glo luminescence, 60 min, 0% = vehicle-only wells with enzyme present; series mostly up to 76.9 µM;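 also: plate controls were DMSO plus enzyme for no effect and no enzyme for full effect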
# In short: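 GST-GCK and FLAG-GKRP (15 nM each in the dispensed mix, with 2 uM S6P) react with 0.4 mM ATP and 5 mM glucose (final) in Hepes pH 7.6 for 60 min at room temperature. ADP is measured by ADP-Glo luminescence.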
# [3] = target: T1, Hexokinase-4 (Homo sapiens) + Glucokinase regulatory protein (Homo sapiens); test: qHTS assay for inhibitors of recombinant human GCK-GKRP interaction: HTRF assay (AID 743207); conditions: recombinant GCK-GKRP HTRF binding, 60 min, with sorbitol-6-phosphate; series mostly up to 57.5 µM;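 also: 0% = DMSO with GCK present and -100% = DMSO wells lacking GCK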
# In short: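 Titration screening format: recombinant GST-GCK and FLAG-GKRP at 5 nM, S6P at 2 uM, labelled anti-tag antibodies, 60 min at RT, dual-wavelength HTRF readout.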
# [4] = qHTS Assay for Identifying Gametocytocidal Compounds (AID 743244); also: potency is read from the fitted curve at half-maximal effect;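 as to max response: % is scaled to controls: 0 for no effect and ±100 for the full control effect; actives lower the fluorescent signal which means gametocytes are killed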; conditions: P. falciparum 3D7 stage III-V gametocytes, alamarBlue, 72 h; max response: stronger effect = lower value
# In short: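 Compounds are pinned into medium, gametocytes (stage III–V, 3D7, 20,000 cells/well) added, and plates held 72 h at 37 °C in 5% CO2. AlamarBlue follows for 24 h before fluorescence reading.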
# [5] = qHTS profiling for inhibitors of Plasmodium falciparum (3D7) proliferation (AID 743322; call rule not given here;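 also: infected erythrocytes exposed to compound for 72 h before lysis; 100% = DMSO vehicle wells and 0% = 0.29 µM artemisinin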); conditions: P. falciparum 3D7 proliferation; at 28.7 µM (top of the series) unless noted
# In short: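 Erythrocytes infected with P. falciparum (0.3% parasitemia, 2.5% hematocrit) incubated with compounds 72 h at 37 C, 5% CO2. Lysis with saponin/Triton buffer containing SYBR Green I, overnight at room temperature in the dark; DNA fluorescence (485/535 nm) normalised to 0.29 uM artemisinin and DMSO.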
smiles,measurement,setting,value
COc1cc(NS(C)(=O)=O)ccc1Nc1c2ccccc2nc2ccccc12,outcome,[1],inactive
same,outcome,[2],inactive
same,outcome,[3],inactive
same,Potency,[4],6.31 µM (active)
Cc1c(C)n(Cc2ccccc2)c2ccc(C(=O)OCCN(C)C)cc12,max response,[4],28.3% (inactive)
CCOC(=O)c1cccc(N)c1,max response,[4],-5.91% (inactive)
O=C(OCC(O)CO)c1ccccc1Nc1ccnc2cc(Cl)ccc12 (centres undefined),max response,[4],7.94% (inactive)
COc1cc2c(cc1O)CC[C@@H]1[C@@H]2CC[C@]2(C)[C@@H](O)CC[C@@H]12,outcome,[1],inactive
same,outcome,[2],inactive
same,outcome,[3],inactive
same,max response,[4],-20.1% (inactive) and 26.1% (inactive)
same,remaining parasite growth % (stronger effect = lower value),[5],90.1% and 79.2%
CCN(CCCc1ccccc1)CCCc1ccccc1,max response,[4],0.141% (inactive)
O=C(O)c1cc2cc(Cc3cccnc3)ccc2o1,outcome,[1],inactive
same,outcome,[2],inactive
same,outcome,[3],inactive
same,max response,[4],2.09% (inactive) and 51.2% (inactive)
C[N+]1(CCCCC[N+]2(C)CCCC2)CCCC1,outcome,[1],inactive
same,outcome,[2],inactive
same,outcome,[3],inactive
same,max response,[4],12.3% (inactive) and 19.3% (inactive)
CC(=O)O[C@H]1C[C@@H]2CC[C@@H]3[C@H](CC[C@@]4(C)[C@H]3C[C@H]([N+]3(C)CCCCC3)[C@@H]4OC(C)=O)[C@@]2(C)C[C@@H]1[N+]1(C)CCCCC1,outcome,[1],inactive
same,outcome,[2],inactive
same,outcome,[3],inactive
same,max response,[4],-9.72% (inactive) and 10.5% (inactive)
C[C@@H]1C[C@H]2[C@@H]3C[C@H](F)C4=CC(=O)C(Cl)=C[C@]4(C)[C@@]3(F)[C@@H](O)C[C@]2(C)[C@@]1(O)C(=O)CO,max response,[4],5.34% (inactive)
CC1(C)O[C@@H]2C[C@H]3[C@@H]4C[C@H](F)C5=CC(=O)CC[C@]5(C)[C@H]4[C@@H](O)C[C@]3(C)[C@]2(C(=O)CO)O1,max response,[4],1.24% (inactive)
CNCCC(Oc1ccccc1C)c1ccccc1 (centres undefined),outcome,[1],inactive
same,outcome,[2],inactive
same,outcome,[3],inactive
same,max response,[4],9.68% (inactive)
Nc1cc(Cl)c(NC2=NCCN2)c(Cl)c1,outcome,[1],inactive
same,outcome,[2],inactive
same,outcome,[3],inactive
same,max response,[4],-0.108% (inactive) and 36.5% (inactive)
OC[C@@H](O)[C@@H](O[C@@H]1O[C@H](CO)[C@H](O)[C@H](O)[C@H]1O)[C@H](O)[C@@H](O)CO,max response,[4],9.4% (inactive)
CCCCCCCCCCCCCCCC[N+](C)(C)CC,Potency,[4],14.1 µM (active)
CC(=O)[C@H]1CC[C@H]2[C@@H]3C[C@H](C)C4=CC(=O)CC[C@]4(C)[C@H]3[C@@H](O)C[C@]12C,max response,[4],9.78% (inactive)
CCC(NC(C)C)C(O)c1ccc(O)c(O)c1 (centres undefined),outcome,[1],inactive
same,outcome,[2],inactive
same,outcome,[3],inactive
same,max response,[4],-4.31% (inactive)
CCC(C(=O)OCCN(CC)CC)c1ccccc1 (centres undefined),max response,[4],-1.81% (inactive)
COC(=O)[C@H]1[C@H]2C[C@H]3c4[nH]c5ccccc5c4CCN3C[C@H]2CC[C@@H]1O,outcome,[1],inactive
same,outcome,[2],inactive
same,outcome,[3],inactive
same,max response,[4],13.2% (inactive) and 17.2% (inactive)
CC[C@H](C)C(=O)O[C@H]1CCC=C2C=C[C@H](C)[C@H](CC[C@@H]3C[C@@H](O)CC(=O)O3)[C@H]21,outcome,[1],inactive
same,outcome,[2],inactive
same,outcome,[3],inactive
same,max response,[4],15.8% (inactive) and 37.7% (inactive)
COc1ccc(CN2CCN(C(c3ccc(F)cc3)c3ccc(F)cc3)CC2)c(OC)c1OC,max response,[4],1.04% (inactive)
Cc1c(C(C)C)c(=O)n(-c2ccccc2)n1C,max response,[4],39.2% (inactive)
Cc1c(C(N)=O)cc([N+](=O)[O-])cc1[N+](=O)[O-],max response,[4],-0.173% (inactive)
NCCC(O)(P(=O)(O)O)P(=O)(O)O,max response,[4],1.74% (inactive)
CC(=O)N(O)CCCCCNC(=O)CCC(=O)N(O)CCCCCNC(=O)CCC(=O)N(O)CCCCCN,max response,[4],17.5% (inactive)
NC(=O)C(=O)N/N=C/c1ccc([N+](=O)[O-])o1,Potency,[4],17.8 µM (active)
Cc1cccc(C)c1NC(=O)CN1CCN(CCCC(c2ccc(F)cc2)c2ccc(F)cc2)CC1,max response,[4],0.546% (inactive)
CC(Cc1cccc(C(F)(F)F)c1)NCCOC(=O)c1ccccc1 (centres undefined),max response,[4],8% (inactive)
CCCCCCCCCCCCCCCCCC(=O)OCC(O)CO (centres undefined),max response,[4],-12.5% (inactive)
CC1=C(C(=O)O)N2C(=O)[C@@H](NC(=O)[C@H](N)c3ccc(O)cc3)[C@H]2SC1,max response,[4],17.2% (inactive)
COC(=O)[C@@H]1CC2=CC(=O)CC[C@]2(C)[C@@]23O[C@@H]2C[C@@]2(C)[C@@H](CC[C@@]24CCC(=O)O4)[C@H]13,max response,[4],1.84% (inactive)
CN=C(NC#N)NCCSCc1csc(N=C(N)N)n1,max response,[4],5.67% (inactive)
C[C@]12C=CC(=O)C=C1CC[C@@H]1[C@@H]2[C@@H](O)C[C@@]2(C)[C@H]1CC[C@]2(O)C(=O)CO,max response,[4],0.844% (inactive)
OC[C@H]1O[C@@H](n2cnc3c(=S)nc[nH]c32)[C@H](O)[C@@H]1O,max response,[4],-4.52% (inactive)
COC(=O)CCc1ccc(OCC(O)CNC(C)C)cc1 (centres undefined),max response,[4],1.13% (inactive)
C[C@]12CC[C@@H]3c4ccc(O)cc4CC[C@H]3[C@@H]1C[C@@H](O)[C@@H]2O,max response,[4],5.6% (inactive)
C[C@H]1[C@H](NC(=O)/C(=N/OC(C)(C)C(=O)O)c2csc(N)n2)C(=O)N1S(=O)(=O)O (stereo in doubt),max response,[4],-0.904% (inactive)
CC(=O)N/N=C/c1ccc([N+](=O)[O-])o1,Potency,[4],31.6 µM (active)
CC(=O)OCC(=O)[C@@]12N=C(C)O[C@@H]1C[C@H]1[C@@H]3CCC4=CC(=O)C=C[C@]4(C)[C@H]3[C@@H](O)C[C@@]12C,max response,[4],-5.59% (inactive)
CC(=O)Nc1c(I)cc(I)c(C(=O)O)c1I,max response,[4],44.8% (inactive)
CC(=O)OCC(=O)[C@@]12OC(C)(C)O[C@@H]1C[C@H]1[C@@H]3C[C@H](F)C4=CC(=O)C=C[C@]4(C)[C@@]3(F)[C@@H](O)C[C@@]12C,max response,[4],1.24% (inactive)
O=c1[nH]c(=O)n([C@H]2C[C@H](O)[C@@H](CO)O2)cc1C(F)(F)F,max response,[4],15% (inactive)
Cc1c(C)n(CCN(C)C)c2ccc(C(=O)OCCN(C)C)cc12,max response,[4],8.04% (inactive)
COc1cc2c(cc1OC)C(=O)C(CC1CCN(Cc3ccccc3)CC1)C2 (centres undefined),max response,[4],3.63% (inactive)
CC(=O)OCC(=O)[C@@]1(O)CC[C@H]2[C@@H]3CCC4=CC(=O)C=C[C@]4(C)[C@H]3[C@@H](O)C[C@@]21C,max response,[4],-0.763% (inactive)
NCCCC[C@H](N[C@@H](CCc1ccccc1)C(=O)O)C(=O)N1CCC[C@H]1C(=O)O,max response,[4],-3.1% (inactive)
CCOC(=O)n1ccn(C)c1=S,max response,[4],21.8% (inactive)
Cc1ccc(Nc2c(F)cccc2Cl)c(CC(=O)O)c1,max response,[4],0.561% (inactive)
COc1cccc(OC)c1C(=O)N[C@@H]1C(=O)N2[C@@H]1SC(C)(C)[C@@H]2C(=O)O,max response,[4],-0.927% (inactive)
CCCCC(CC)CN=C(N)NC(N)=NCCCCCCN=C(N)NC(N)=NCC(CC)CCCC (centres undefined),Potency,[4],6.31 µM (active)
Oc1c(I)cc(I)c2cccnc12,Potency,[4],8.91 µM (active)
C#C[C@]1(O)CC[C@H]2[C@@H]3CCC4=CC(=O)CC[C@@H]4[C@H]3CC[C@@]21C,max response,[4],8.68% (inactive)
O=C(COc1ccc(Cl)cc1)N1CCN(Cc2ccc3c(c2)OCO3)CC1,max response,[4],-7.26% (inactive)
CCCCCCCCCCCCCCCC[N+](C)(C)CCN(Cc1ccc(OC)cc1)c1ncccn1,Potency,[4],7.08 µM (active)
COc1cc(OC)cc(OC)c1,max response,[4],0.294% (inactive)
C[C@H](O)C(=O)Nc1c(I)c(C(=O)NC(CO)CO)c(I)c(C(=O)NC(CO)CO)c1I,max response,[4],9.34% (inactive)
COCc1c(C(C)C)nc(C(C)C)c(/C=C/[C@@H](O)C[C@@H](O)CC(=O)O)c1-c1ccc(F)cc1,max response,[4],-6.56% (inactive)
COc1cc(-c2ccc(=O)[nH]n2)ccc1OC(F)F,max response,[4],-3.31% (inactive)

# Source: PubChem BioAssay (NCATS)
